Laboratory results from the supplement of paper PMC12645437, “Orthogonal IMiD-Degron Pairs Induce Selective Protein Degradation in Cells” (ACS Chemical Biology, 2025).
Over roughly 8,300 sequences, “log2 fold change of degron read counts, EGFP-low vs EGFP+ sorted cells (limma voom), compound-induced degradation” has its median near -1.1; the highest 2% begin near 3.2. The sample as a whole holds a higher share of the highest values than the screen did.

T1: CRBN, Q96SW2
T1 chain: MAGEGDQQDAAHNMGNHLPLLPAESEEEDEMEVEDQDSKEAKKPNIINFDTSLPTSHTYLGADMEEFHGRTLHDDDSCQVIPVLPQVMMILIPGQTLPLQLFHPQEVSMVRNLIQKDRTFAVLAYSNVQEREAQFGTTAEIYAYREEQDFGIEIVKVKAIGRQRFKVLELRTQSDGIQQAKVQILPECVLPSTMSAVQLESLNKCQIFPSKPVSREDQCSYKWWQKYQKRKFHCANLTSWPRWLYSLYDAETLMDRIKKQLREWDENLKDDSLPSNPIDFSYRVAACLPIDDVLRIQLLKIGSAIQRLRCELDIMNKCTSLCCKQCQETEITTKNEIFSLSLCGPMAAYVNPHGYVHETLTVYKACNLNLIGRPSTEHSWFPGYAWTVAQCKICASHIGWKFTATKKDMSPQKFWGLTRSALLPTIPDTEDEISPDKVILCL


Biological target: T1, CRBN, Q96SW2
Experiment: log2 fold change of degron read counts, EGFP-low vs EGFP+ sorted cells (limma voom), compound-induced degradation; higher = more compound-induced degradation of the degron-EGFP fusion; degrons are variants of IKZF1/3 zinc finger 2; compound dose not given here
Conditions: Jurkat, 18 h
[1] = compound: compound 19 (5-tert-butyl-thalidomide)
[2] = compound: compound 22 (5-morpholino-thalidomide)
[3] = compound: compound 33 (diphenyl IMiD analogue)
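Also: pooled lentiviral library of zinc finger degron-EGFP fusions in mCherry-positive Jurkat cells, FACS-sorted after compound exposure, with degron abundance counted by next-generation sequencing.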

Sequence | log2 fold change of degron read counts [1] | log2 fold change of degron read counts [2] | log2 fold change of degron read counts [3] | log2 fold change of degron read counts (compound: thalidomide)
FTCEICGRFFTQKGNLLRHIKL [46F_47T_49E_50I_52G_53R_54F_55F_67L_, Q9UKT9] | -1.56 | -2.16 | -1.26 | -1.11
FSCPICGHHFTQKGNLLRHIKL [46F_47S_49P_50I_52G_53H_54H_55F_67L_, Q9UKT9] | -1.98 | -2.66 | -2 | -1.93
FDCPICGRVFTQKGNLLRHIKL [46F_47D_49P_50I_52G_53R_54V_55F_67L_, Q9UKT9] | -0.729 | -0.635 | 1.53 | 1.97
FLCNVCGAAFTQKGNLLRHIKL [46F_47L_49N_50V_52G_53A_54A_55F_67L_, Q9UKT9] | -1.6 | -2.27 | -0.522 | -0.568
FCCEICGAAFTQKGNLLRHIKL [46F_47C_49E_50I_52G_53A_54A_55F_67L_, Q9UKT9] | 3.72 | 3.1 | 2.29 | 2.46
FSCEICGAAFTQKGNLLRHIKL [46F_47S_49E_50I_52G_53A_54A_55F_67L_, Q9UKT9] | 3.56 | 2.95 | 2.24 | 2.15
FKCEICGAAFTQKGNLLRHIKL [46F_47K_49E_50I_52G_53A_54A_55F_67L_, Q9UKT9] | 2.15 | -0.809 | -1.83 | 0.606
FTCEICGAAFTQKGNLLRHIKL [46F_47T_49E_50I_52G_53A_54A_55F_67L_, Q9UKT9] | 3.16 | 3.21 | 2.33 | 3.02
FNCEICGAAFTQKGNLLRHIKL [46F_47N_49E_50I_52G_53A_54A_55F_67L_, Q9UKT9] | 3.08 | 1.75 | 0.0717 | 0.718
FACNVCGAMFTQKGNLLRHIKL [46F_47A_49N_50V_52G_53A_54M_55F_67L_, Q9UKT9] | 0.511 | -0.724 | -0.968 | -1.44
FFCDQCGAAFTQKGNLLRHIKL [46F_47F_49D_50Q_52G_53A_54A_55F_67L_, Q9UKT9] | 0.0639 | -0.343 | -0.617 | -2.46
LCCEICGFVCTQKGNLLRHIKL [46L_47C_49E_50I_52G_53F_54V_55C_67L_, Q9UKT9] | 0.511 | 0.955 | 1.53 | 1.13
LFCEICGFVCTQKGNLLRHIKL [46L_47F_49E_50I_52G_53F_54V_55C_67L_, Q9UKT9] | 3.27 | 3.45 | 1.38 | 1.31
LKCEICGFVCTQKGNLLRHIKL [46L_47K_49E_50I_52G_53F_54V_55C_67L_, Q9UKT9] | -1.72 | -2.04 | -2.48 | -0.691
LLCEICGFVCTQKGNLLRHIKL [46L_47L_49E_50I_52G_53F_54V_55C_67L_, Q9UKT9] | -0.934 | -1.38 | 0.0357 | 1.04
LACEICGFVCTQKGNLLRHIKL [46L_47A_49E_50I_52G_53F_54V_55C_67L_, Q9UKT9] | 2.04 | 1.25 | -0.215 | -0.0645
LYCEICGFVCTQKGNLLRHIKL [46L_47Y_49E_50I_52G_53F_54V_55C_67L_, Q9UKT9] | 3.3 | 3.29 | 2.43 | 0.954
LWCEICGFVCTQKGNLLRHIKL [46L_47W_49E_50I_52G_53F_54V_55C_67L_, Q9UKT9] | 2.88 | 3.17 | 2.26 | 0.659
LQCEICGFVCTQKGNLLRHIKL [46L_47Q_49E_50I_52G_53F_54V_55C_67L_, Q9UKT9] | -0.0768 | 1.31 | 1.38 | 3.4
LSCEICGFVCTQKGNLLRHIKL [46L_47S_49E_50I_52G_53F_54V_55C_67L_, Q9UKT9] | 1.2 | 1.38 | 0.553 | 0.403
FCCDVCGACFTQKGNLLRHIKL [46F_47C_49D_50V_52G_53A_54C_55F_67L_, Q9UKT9] | 0.633 | 0.299 | 1.47 | -0.594
FWCNQCGAKFTQKGNLLRHIKL [46F_47W_49N_50Q_52G_53A_54K_55F_67L_, Q9UKT9] | 0.0883 | 0.432 | -1.2 | -1.53
FTCNQCGRLFTQKGNLLRHIKL [46F_47T_49N_50Q_52G_53R_54L_55F_67L_, Q9UKT9] | -2.58 | -2.81 | -3.15 | -2.31
FYCPICGRVFTQKGNLLRHIKL [46F_47Y_49P_50I_52G_53R_54V_55F_67L_, Q9UKT9] | -0.29 | -0.155 | 0.579 | -1.3
FWCNQCGRTFTQKGNLLRHIKL [46F_47W_49N_50Q_52G_53R_54T_55F_67L_, Q9UKT9] | -1.55 | -1.36 | -1.37 | -1.45
FVCDQCGAPFTQKGNLLRHIKL [46F_47V_49D_50Q_52G_53A_54P_55F_67L_, Q9UKT9] | -1.33 | 0.669 | -0.689 | -0.0169
FICPICGRVFTQKGNLLRHIKL [46F_47I_49P_50I_52G_53R_54V_55F_67L_, Q9UKT9] | -1.47 | -0.445 | 0.321 | 0.637
FGCPICGAWFTQKGNLLRHIKL [46F_47G_49P_50I_52G_53A_54W_55F_67L_, Q9UKT9] | 1.54 | -0.463 | 1.47 | -0.0772
